# Data: paper PMC5540273 (PLoS ONE, 2017)
# Read-outs that look alike come from different tables or passages of the source.
# Assays:
# [1] = test system: STK16; settings: concentration: 1 μM, replicates: in singlicate; n = 1
# [2] = test system: STK33; settings: concentration: 1 μM, replicates: in singlicate; n = 1
# [3] = test system: STK35; settings: concentration: 1 μM, replicates: in singlicate; n = 1
# [4] = test system: STK36; settings: concentration: 1 μM, replicates: in singlicate; n = 1
# [5] = test system: STK39; settings: concentration: 1 μM, replicates: in singlicate; n = 1
# [6] = test system: SYK; settings: concentration: 1 μM, replicates: in singlicate; n = 1
# [7] = test system: SgK110; settings: concentration: 1 μM, replicates: in singlicate; n = 1
# [8] = test system: T1, TAK1; settings: concentration: 1 μM, replicates: in singlicate; n = 1
# T1 construct: gene MAP3K7
# [9] = test system: TAOK1; settings: concentration: 1 μM, replicates: in singlicate; n = 1
# [10] = test system: TAOK2; settings: concentration: 1 μM, replicates: in singlicate; n = 1
# [11] = test system: TAOK3; settings: concentration: 1 μM, replicates: in singlicate; n = 1
# [12] = test system: TBK1; settings: concentration: 1 μM, replicates: in singlicate; n = 1
# [13] = test system: TEC; settings: concentration: 1 μM, replicates: in singlicate; n = 1
# [14] = test system: TESK1; settings: concentration: 1 μM, replicates: in singlicate; n = 1
# [15] = test system: TGFBR1; settings: n = 1
# [16] = test system: TGFBR2; settings: concentration: 1 μM, replicates: in singlicate; n = 1
# [17] = test system: TIE1; settings: concentration: 1 μM, replicates: in singlicate; n = 1
# [18] = test system: T2, TIE2; settings: concentration: 1 μM, replicates: in singlicate; n = 1
# T2 construct: gene TEK
# [19] = test system: TLK1; settings: concentration: 1 μM, replicates: in singlicate; n = 1
# [20] = test system: TLK2; settings: concentration: 1 μM, replicates: in singlicate; n = 1
# [21] = concentration: 1 μM, replicates: in singlicate
# 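Note: KINOMEscan kinase panel screen.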
compound,measurement,setting,value
CS(=O)(=O)c1ccc(-c2nc3n(c2-c2ccncc2)CCC3)cc1 [SKF-105942],%Inh,[1],96.8%
same,%Inh,[2],0%
same,%Inh,[3],0%
same,%Inh,[4],0%
same,%Inh,[5],0%
same,%Inh,[6],11%
same,%Inh,[7],0%
same,%Inh,[8],0%
same,%Inh,[9],0%
same,%Inh,[10],0%
same,%Inh,[11],0%
same,%Inh,[12],27%
same,%Inh,[13],7%
same,%Inh,[14],1%
same,%Inh,[15]; [21],15%
same,%Inh,[16],0%
same,%Inh,[17],8%
same,%Inh,[18],0%
same,%Inh,[19],0%
same,%Inh,[20],0%
CC(C)(C)c1ccc(C(=O)Nc2cn3cc(Cl)ccc3n2)cc1,%Inh,[1],0%
same,%Inh,[2],0%
same,%Inh,[3],0%
same,%Inh,[4],0%
same,%Inh,[5],0%
same,%Inh,[6],17%
same,%Inh,[7],0%
same,%Inh,[8],0%
same,%Inh,[9],0%
same,%Inh,[10],10%
same,%Inh,[11],0%
same,%Inh,[12],0%
same,%Inh,[13],0%
same,%Inh,[14],0%
same,%Inh,[15]; [21],0%
same,%Inh,[16],0%
same,%Inh,[17],0%
same,%Inh,[18],13%
same,%Inh,[19],23%
same,%Inh,[20],0%
C[C@@H]1CCCCN1c1cc(-c2ccc3c(N)n[nH]c3c2)nc(N)n1 [GSK2258759],%Inh,[1],19%
same,%Inh,[2],0%
same,%Inh,[3],0%
same,%Inh,[4],0%
same,%Inh,[5],0%
same,%Inh,[6],10%
same,%Inh,[7],0%
same,%Inh,[8],0%
same,%Inh,[9],0%
same,%Inh,[10],0%
same,%Inh,[11],0%
same,%Inh,[12],24%
same,%Inh,[13],0%
same,%Inh,[14],0%
same,%Inh,[16],0%
same,%Inh,[17],0%
same,%Inh,[18],0%
same,%Inh,[19],23%
same,%Inh,[20],4%
Clc1cc(Cl)cc(Nc2ccnc(Nc3cc(Cl)cc(Cl)c3)n2)c1 [GSK175726],%Inh,[1],24%
same,%Inh,[2],0%
same,%Inh,[3],0%
same,%Inh,[4],39%
same,%Inh,[5],2%
same,%Inh,[6],12%
same,%Inh,[7],0%
same,%Inh,[8],18%
same,%Inh,[9],44%
same,%Inh,[10],6%
same,%Inh,[11],0%
same,%Inh,[12],28%
same,%Inh,[13],0%
same,%Inh,[14],20%
same,%Inh,[15]; [21],0%
same,%Inh,[16],7%
same,%Inh,[17],0%
same,%Inh,[18],0%
same,%Inh,[19],25%
same,%Inh,[20],3%
Cn1ccc2ncnc(Oc3ccc(NC(=O)Nc4ccccc4)cc3)c21,%Inh,[1],9%
same,%Inh,[2],17%
same,%Inh,[3],17%
same,%Inh,[4],0%
same,%Inh,[5],0%
same,%Inh,[6],12%
same,%Inh,[7],2%
same,%Inh,[8],4%
same,%Inh,[9],0%
same,%Inh,[10],0%
same,%Inh,[11],0%
same,%Inh,[12],30%
same,%Inh,[13],0%
same,%Inh,[14],1%
same,%Inh,[15]; [21],0%
same,%Inh,[16],0%
same,%Inh,[17],0%
same,%Inh,[18],0%
same,%Inh,[19],2%
same,%Inh,[20],0%
Cl.c1ccc(-c2n[nH]cc2-c2ccnc(-c3ccc(CN4CCOCC4)cc3)c2)nc1 [GW776245],%Inh,[1],17%
same,%Inh,[2],0%
same,%Inh,[3],0%
same,%Inh,[4],9%
same,%Inh,[5],0%
same,%Inh,[6],16%
same,%Inh,[7],0%
same,%Inh,[8],0%
same,%Inh,[9],0%
same,%Inh,[10],5%
same,%Inh,[11],0%
same,%Inh,[12],61%
same,%Inh,[13],17%
same,%Inh,[14],6%
same,%Inh,[15]; 1 µM,94.5%
same,%Inh,[16],87%
same,%Inh,[17],0%
same,%Inh,[18],24%
same,%Inh,[19],0%
same,%Inh,[20],0%
Nc1ncnc2[nH]c(-c3ccccc3)nc12 [AH5015],%Inh,[1],0%
same,%Inh,[2],0%
same,%Inh,[3],0%
same,%Inh,[4],4%
same,%Inh,[5],0%
same,%Inh,[6],10%
same,%Inh,[7],0%
same,%Inh,[8],0%
same,%Inh,[9],7%
same,%Inh,[10],0%
same,%Inh,[11],9%
same,%Inh,[12],10%
same,%Inh,[13],28%
same,%Inh,[14],30%
same,%Inh,[15]; [21],10%
same,%Inh,[16],9%
same,%Inh,[17],38%
same,%Inh,[18],0%
same,%Inh,[19],0%
same,%Inh,[20],0%
COC(=O)c1c(-c2ccccc2)c2cc(OC)ccc2c(=O)n1Cc1ccccc1,%Inh,[1],3%
same,%Inh,[2],0%
same,%Inh,[3],3%
same,%Inh,[4],11%
same,%Inh,[5],0%
same,%Inh,[6],0%
same,%Inh,[7],0%
same,%Inh,[8],19%
same,%Inh,[9],0%
same,%Inh,[10],0%
same,%Inh,[11],0%
same,%Inh,[12],0%
same,%Inh,[13],14%
same,%Inh,[14],20%
same,%Inh,[15]; [21],17%
same,%Inh,[16],0%
same,%Inh,[17],3%
same,%Inh,[18],0%
same,%Inh,[19],23%
same,%Inh,[20],0%
COc1ccc2nc(-c3cccc(C)n3)nc(Nc3ccncc3)c2c1 [GSK204919],%Inh,[1],1%
same,%Inh,[2],0%
same,%Inh,[3],5%
same,%Inh,[4],0%
same,%Inh,[5],7%
same,%Inh,[6],10%
same,%Inh,[7],2%
same,%Inh,[8],0%
same,%Inh,[9],0%
same,%Inh,[10],0%
same,%Inh,[11],0%
same,%Inh,[12],3%
same,%Inh,[13],8%
same,%Inh,[14],26%
same,%Inh,[16],10%
same,%Inh,[17],9%
same,%Inh,[18],0%
same,%Inh,[19],0%
same,%Inh,[20],0%
Cc1ccc(NC(=O)Nc2cccc(Cl)c2)cc1-c1ccc(C(=O)Nc2ccncc2)cc1 [GSK1398468],%Inh,[1],9%
same,%Inh,[2],0%
same,%Inh,[3],0%
same,%Inh,[4],1%
same,%Inh,[5],0%
same,%Inh,[6],3%
same,%Inh,[7],0%
same,%Inh,[8],0%
same,%Inh,[9],0%
same,%Inh,[10],0%
same,%Inh,[11],0%
same,%Inh,[12],5%
same,%Inh,[13],13%
same,%Inh,[14],18%
same,%Inh,[15]; [21],30%
same,%Inh,[16],0%
same,%Inh,[17],0%
same,%Inh,[18],0%
same,%Inh,[19],0%
same,%Inh,[20],12%
